Compound activity as filed in PubChem.
Most compounds without a hit are left out; they make up all but 6.5% or so of the library.
HCMV inh: inhibitors of human cytomegalovirus | activity change, negative = inhibition, % at 57.5 µM | 410,000 tested, 4.5% active | HFF cells, HCMV-luciferase reporter, 72 h; stronger effect = lower value; in the data active = activity change below about -60%; inconclusive = no clear call, values can overlap the other calls; inactive = above about -39%
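HFF cells seeded 16 h at 37C, treated with compounds, infected with luciferase-reporter HCMV at MOI 1 PFU/cell; luciferase read at 72 h post infection, normalized to buffer-only and Salinomycin controls.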
FMDV inh: antivirals against foot and mouth disease virus. AID 1159524. Potency, µM (highest dose often 57.9 µM), actives largely listed as inhibitors. FMDV antiviral cell-based qHTS. 410,000 tested, 1.2% active; calls by dose curve; tested in HEK293T cells; also: read-out not given here; nearly all actives have a fitted effect of over 45% in size
Vaccinia Venus: vaccinia inhibition (Venus reporter); Potency, µM (titrated, usually from 36.5 µM), actives largely listed as inhibitors; 330,000 tested, 0.46% active; AID 720580; Vaccinia virus Venus reporter expression, fluorescence; calls by dose curve; tested in A549 cells; also: nearly all actives have a fitted effect of over 30% in size
Lassa entry inh: inhibitors of Lassa virus binding or cell entry | Lassa virus pseudotype entry inhibition, cell reporter | 300,000 tested, 1.2% active | Potency, µM (top dose mostly 37.9 µM), hits mostly inhibitors; calls by dose curve; tested in HEK293 cells; also: nearly all actives have a fitted effect of over 50% in size
VACV mCherry inh: vaccinia inhibition (mCherry reporter); 310,000 tested, 0.63% active; Vaccinia virus mCherry reporter infection, fluorescence; Potency, µM (titrated, usually from 36.5 µM), usual class: inhibitors; calls by dose curve; tested in A549 cells; also: nearly all actives have a fitted effect of over 35% in size
Marburg entry inh: inhibitors of Marburg virus binding or cell entry; Potency, µM (doses to about 37.8 µM), usual class: inhibitors; 300,000 tested, 1.8% active; Marburg virus pseudotyped entry inhibition, cell reporter; AID 540276; calls by dose curve; tested in HEK293 cells
Hits are given with their value; [ ] = dose if it differs, or a comment.

`CCN(CC)C(=O)c1sc2c(c1C)c(=O)n(-c1ccccc1)c(=O)n2CC(=O)N(CC)c1cccc(C)c1` gave HCMV inh inactive, FMDV inh inactive, Vaccinia Venus inactive, Lassa entry inh inactive and VACV mCherry inh inactive.
For COc1cccc(-n2ccnc2SCC(=O)Nc2c(C)cc(C)cc2C)c1 the results were HCMV inh -102, FMDV inh inactive, Vaccinia Venus inactive, Lassa entry inh inactive and VACV mCherry inh inactive.
CC(c1ccccc1)N1C(=O)c2ccc(C(=O)Nc3ccc(Br)cc3C(=O)O)cc2C1=O (stereo not given) was read as FMDV inh inactive.
`COc1cc2c(c(OC)c1OC)-c1ccc(SC)c(=O)cc1C(NC=O)CC2` (stereo not given) gave HCMV inh -97, FMDV inh inactive, Vaccinia Venus inconclusive, Lassa entry inh inactive, VACV mCherry inh inconclusive and Marburg entry inh inconclusive.
Screening NNC(=O)CCN(Cc1ccco1)S(=O)(=O)c1ccc(Cl)cc1 returned HCMV inh -67 and FMDV inh inactive.
COc1ccc2cc3cc(C(=O)NCCc4ccc(OC)c(OC)c4)oc3nc2c1 was read as HCMV inh inactive, FMDV inh 8.9µM, Vaccinia Venus inconclusive, Lassa entry inh inconclusive, VACV mCherry inh inactive and Marburg entry inh inconclusive.
`Cc1ccc(Cn2c(=N)c(C(=O)NCC3CCCO3)cc3c(=O)n4cccc(C)c4nc32)cc1` (stereo not given) gave HCMV inh -107.4, FMDV inh inactive, Vaccinia Venus inactive, Lassa entry inh inactive, VACV mCherry inh inactive and Marburg entry inh inconclusive.
Screening CCN(c1cccc(C(F)(F)F)c1)S(=O)(=O)c1ccc2c(c1)CCN2C(=O)C1CC1 returned HCMV inh -82, FMDV inh 14µM, Vaccinia Venus inconclusive, Lassa entry inh inconclusive, VACV mCherry inh inconclusive and Marburg entry inh inconclusive.
`O=C(NC(=S)NNC(=O)c1ccccc1O)c1cccs1` gave HCMV inh inconclusive, FMDV inh inactive, Vaccinia Venus inactive, Lassa entry inh inconclusive, VACV mCherry inh inconclusive and Marburg entry inh inconclusive.
For Cc1c(Br)cccc1NC(=O)C1(C)CCN1Cc1ccc(OC(C)C)cc1 (stereo not given) the results were HCMV inh inconclusive, FMDV inh inactive, Vaccinia Venus inactive and VACV mCherry inh inconclusive.
`CCCn1c(=S)[nH]c2cc(C(=O)N3CCN(C(=O)OCC)CC3)ccc2c1=O` gave HCMV inh inactive, FMDV inh inactive, Vaccinia Venus inactive, Lassa entry inh inactive, VACV mCherry inh inactive and Marburg entry inh inactive.
For O=C(CSCC(=O)c1ccc([N+](=O)[O-])cc1)c1ccc([N+](=O)[O-])cc1 the results were FMDV inh inactive, Vaccinia Venus inactive and VACV mCherry inh inactive.
`CCOC(=O)[C@@H](C)N(C(=O)OC(C)(C)C)S(=O)(=O)N(Cc1ccccc1)[C@@H](C(=O)OC)C(C)C` gave Vaccinia Venus inactive and VACV mCherry inh inactive.
`CN(C)c1ccc(C=O)cc1Cl` gave Vaccinia Venus inactive and VACV mCherry inh inactive.
For O=C(NCC1CCCCC1)c1cc2ccccc2cc1O the results were HCMV inh -75, FMDV inh inactive, Vaccinia Venus inactive, Lassa entry inh inconclusive, VACV mCherry inh inconclusive and Marburg entry inh inconclusive.
`COc1ccc(S(=O)(=O)NCc2ccncc2)cc1OC` gave HCMV inh -65, FMDV inh inactive, Lassa entry inh inactive and Marburg entry inh inactive.
For COc1ccc(Cc2nnc(N/N=C/c3ccc(Br)cc3)[nH]c2=O)cc1OC the results were HCMV inh inactive, FMDV inh inactive, Vaccinia Venus inactive[7.34 µM] and VACV mCherry inh inactive[7.34 µM].
Cc1ccc(S(=O)(=O)c2nnn3c2nc(NCc2ccccc2Cl)c2sccc23)cc1 was read as HCMV inh inactive, FMDV inh inactive, Vaccinia Venus inconclusive, Lassa entry inh inactive and VACV mCherry inh inconclusive.
Screening N#Cc1ccc(CN2CCCC3(CCN(C(=O)c4cnccn4)CC3)C2)cc1 returned FMDV inh inactive.
O=[N+]([O-])c1ccc(Sc2nc3ccccc3o2)c([N+](=O)[O-])c1 was read as HCMV inh -107, FMDV inh 35µM, Vaccinia Venus inconclusive, Lassa entry inh inactive, VACV mCherry inh inconclusive and Marburg entry inh 16µM.
CCn1c(SCC(=O)N/N=C/c2ccc(OC)c(OC)c2)nc2ccccc21 was read as HCMV inh inactive, FMDV inh inactive, Vaccinia Venus inactive, Lassa entry inh inactive, VACV mCherry inh inactive and Marburg entry inh inactive.
Screening Cc1ccc(N(C[C@@H](O)CN(C)C)S(=O)(=O)c2ccccc2)cc1 returned Marburg entry inh inactive.
`N#Cc1ccc(NC(=O)COCc2cc(-c3ccc4c(c3)OCO4)on2)cc1` gave HCMV inh inactive, FMDV inh inactive, Vaccinia Venus inactive, Lassa entry inh inactive and VACV mCherry inh inactive.
For COc1cccc(OC)c1C(=O)Nc1cc(C)nn1-c1nc2ccccc2[nH]1 the results were HCMV inh inactive, FMDV inh inactive, Vaccinia Venus inactive, Lassa entry inh 11.2µM, VACV mCherry inh inactive and Marburg entry inh inconclusive.
For Cc1cc(C)c(-n2c(SCc3nc4ccccc4s3)n[nH]c2=O)c(C)c1 the results were HCMV inh inactive, FMDV inh 35µM, Vaccinia Venus inactive, Lassa entry inh inconclusive, VACV mCherry inh inactive and Marburg entry inh inconclusive.
Cc1ccc(C)n1C1C(=O)N(Cc2ccc(C(C)C)cc2)c2ccc(Cl)cc21 (stereo not given) was read as HCMV inh inactive.
Screening Cc1ccc2oc(C(Cl)(Cl)Cl)cc(=O)c2c1 returned HCMV inh -89, Vaccinia Venus inconclusive, Lassa entry inh inactive, VACV mCherry inh 11µM and Marburg entry inh 12µM.
Screening NS(=O)(=O)c1ccc(CCNC(=O)c2ccc([N+](=O)[O-])s2)cc1 returned HCMV inh -100, FMDV inh inactive, Vaccinia Venus inconclusive, Lassa entry inh inconclusive, VACV mCherry inh 11µM and Marburg entry inh inconclusive.
For COc1ccc(/C=C/CN2CCC(CO)(Cc3ccccc3Cl)CC2)cc1 the results were HCMV inh -69.6, FMDV inh inactive, Vaccinia Venus inactive, Lassa entry inh inactive, VACV mCherry inh inactive and Marburg entry inh inconclusive.
CC(NC(=O)c1cccc(Nc2nc3ccccc3n3nnnc23)c1)c1ccccc1 (stereo not given) was read as HCMV inh -67.8, FMDV inh inconclusive, Vaccinia Venus 10µM, Lassa entry inh inconclusive and VACV mCherry inh inconclusive.
For O=C(N/N=C1\C[C@@H](O)[C@@H](O)[C@@H]2[C@@H]3C(=O)N(C[C@@H]4CCCO4)C(=O)[C@@H]3CC[C@@H]12)OCc1ccccc1 the results were Marburg entry inh inactive.
CN(C)c1ncc2nc(CCc3ccccc3)c(=O)n(Cc3cccs3)c2n1 was read as FMDV inh inactive.
For Cc1cccc(Oc2nc3ccccn3c(=O)c2/C=C(\C#N)C(=O)NC2CCS(=O)(=O)C2)c1 (stereo not given) the results were HCMV inh inactive, FMDV inh inactive, Vaccinia Venus inactive, Lassa entry inh inactive, VACV mCherry inh inactive and Marburg entry inh inactive.
`Cc1cc(C2(c3ccc(O)c(C)c3)C(=O)Nc3ccccc32)ccc1O` gave HCMV inh -80, FMDV inh inconclusive, Vaccinia Venus inconclusive, Lassa entry inh inconclusive and Marburg entry inh inconclusive.
